# High-throughput results (PubChem)
# RN4220 kill – S. aureus RN4220 growth inhibition; actives 0.33% (n = 330,000); inhibition, % (test concentration not listed); OD600, 16 h; in the data active = inhibition above about 85%;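 note: plate controls were untreated cells for no effect and reference antibiotic for full effect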
# PfHsp40 yeast – restores yeast growth despite PfHsp40 toxicity. actives 0.68% (n = 340,000). S. cerevisiae expressing PfHsp40, growth rescue, ATP luminescence. growth rescue, % at 12.5 µM; in the data active = growth rescue above about 28%, passing the limit was not always enough; inconclusive = no clear call, values can overlap the other calls;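 note: yeast W303a lacking pdr1 and pdr3 grown in galactose medium; growth measured after three days at 30 °C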
# Mtb betalactam – beta-lactam sensitization of Mtb H37Rv | inhibition, % at 25 µM | M. tuberculosis H37Rv growth with meropenem, percent inhibition | actives 0.27% (n = 330,000) | AID 434955; call rule not given here;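 note: growth measured after seven days incubation then overnight dye step; 0% = bacteria only wells and 100% = bacteria with antibiotic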
# ugtP null kill – compounds lethal to S. aureus RN4220 ugtP deletion mutant | OD600 growth, 16 h | actives 0.54% (n = 330,000) | AID 1259309 | growth inhibition, % (concentration not given with the values); in the data active = growth inhibition above about 68%;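 note: plate controls were untreated wells for no effect and antibiotic for full effect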
# Mtb BioA inh – inhibitors of Mycobacterium tuberculosis BioA enzyme; purified M. tuberculosis BioA enzyme, plate reader; actives 0.096% (n = 360,000); inhibition, % at 9.99 µM; in the data active = inhibition above about 40%; inconclusive = no clear call, values can overlap the other calls
# * = called active by the depositor; ? = inconclusive; · = no result shown. Rows were chosen to be rich in hits. Some 0.9% of all compounds tested hit in one or more screens of this group.
SMILES,RN4220 kill,PfHsp40 yeast,Mtb betalactam,ugtP null kill,Mtb BioA inh
CCOc1ccc2nc3cc(NCc4ccc(OC)cc4)ccc3c(N)c2c1,100.6*,-0.6,100.2,100.0*,-4.1
O=C(NC(=Cc1ccc([N+](=O)[O-])cc1)C(=O)N1CCCCC1)c1ccccc1,2.8,·,·,-3.3,·
CC(=O)NC(=S)Nc1sc2c(c1C#N)CCCCC2,5.8,2.1,·,2.1,·
CCN(CC)CCN1C(=O)/C(=C\c2ccc(Cl)c([N+](=O)[O-])c2)SC1=Nc1ccc(OC)cc1,-6.2,-1.4,-6.8,92.9*,-0.1
CCOC(=O)N1C2=NC(C(=O)OC)=C(C(=O)OC)C3N(C)c4ccccc4[C@]23CC1C(=O)OC (stereo not given in full),8.3,·,·,2.1,·
CCC[C@@H](CN1CCC[C@H]1CN1C(N)=NC[C@H]1CC(C)C)N1C[C@@H]([C@H](C)CC)N(CCc2ccc(Cl)c(Cl)c2)C1=N,100.2*,-1.4,100.1,100.1*,-0.8
O=C(/C=C/c1cccc(Cl)c1)c1ccc([N+](=O)[O-])o1,·,-6.1,100.0,·,-0.5
CC(=O)N1CCN(c2ccc(NC(=S)NC(=O)c3ccc(C)c([N+](=O)[O-])c3)cc2)CC1,3.6,0.1,0.9,90.1*,·
CC[C@@H](C)[C@@H]1CN([C@@H](CN2CCC[C@H]2CN2C(N)=NC[C@H]2CC(C)C)C(C)C)C(=N)N1CCc1ccc(Cl)c(Cl)c1,99.9*,2.3,100.1,100.4*,-2.0
COc1ccc(-c2sc3ccccc3c2C#CCO)cc1,·,31.4*,93.5,·,-1.0
[N-]=[N+]=NCCC=CC1NS(=O)(=O)OCC1O (stereo not given),4.2,·,·,-0.5,·
C=CCCC(Cc1ccc(F)cc1)C(=O)OCC(Cc1c[nH]c2ccccc12)NC(=O)C(CC=C)CC(=O)NCCO (stereo not given),5.2,·,·,2.8,·
O=C(NCc1ccccc1)NC1(C(=O)Nc2ccc3c(c2)OCCO3)CCCCC1,6.9,2.3,3.8,-3.3,-1.3
O=C(C1=CC(c2ccc(C(F)(F)F)cc2)CC(OCCCCO)O1)N1CCCCCCC1 (stereo not given),1.4,·,·,-15.6,·
Cc1ccc(CN2C(=O)C3Cc4c([nH]c5ccccc45)C(C)(C)N3C2=O)cc1 (stereo not given),-0.4,·,·,3.4,·
O=C(Nc1cc(Cl)ccc1-n1cncn1)c1ccc([N+](=O)[O-])s1,26.8,0.5,93.6,100.5*,1.2
Oc1c(Cl)cc(CN2CCOCC2)c2cccnc12,1.4,?,99.5,10.2,-0.9
CC1(C)CC(=O)C2=C(C1)c1c(ccc3ccccc13)NC2c1ccc(C(=O)O)cc1 (stereo not given),7.6,2.1,10.1,-1.4,0.5
CCOC(=O)c1c(C)[nH]c(N=Nc2cccc(OC)c2)c1C,43.7,76.7*,93.4,0.2,-0.1
COc1ccc(/C=N/Nc2nc3ccccc3[nH]2)cc1OC,·,75.1*,-0.1,·,0.0
O=C(NC1=NCCS1)c1csc2ccccc12,5.5,49.5*,19.3,-4.6,-0.6
c1ccc(CSc2ccc(-c3ccccn3)nn2)nc1,2.2,415.8*,-6.9,-3.4,·
CCn1nc(C(=O)NC(CCSC)c2nc3ccccc3[nH]2)c2ccccc2c1=O (stereo not given),10.0,·,·,13.7,·
O=C(NCCCSc1ccccc1)c1cc(Cl)ccc1O,93.0*,?,15.2,88.7*,0.6
COCc1ccc(O)c2ncccc12,98.5*,0.8,100.3,97.6*,-2.7
SMILES,RN4220 kill,PfHsp40 yeast,Mtb betalactam,ugtP null kill,Mtb BioA inh
COc1ccc(-c2csc(NC(=O)c3ccccc3F)c2C(=O)O)cc1,13.1,309.8*,9.3,-3.5,·
O=C(NCc1ccc2c(c1)OCO2)c1ccc(Br)cc1,-0.1,?,3.3,2.5,-1.0
O=C(NC(=S)Nc1ccc2c(c1)OCO2)c1ccc(Cl)cc1,5.0,-1.6,-3.1,87.7*,·
Cc1ccc(C(C[N+](=O)[O-])c2c(N)n(C)c(=O)n(C)c2=O)cc1 (stereo not given),·,364.2*,97.8,·,·
Cc1ccc(CCNc2ncnc(Cl)c2N)cc1,0.2,733.5*,·,4.8,3.2
Cc1ccc(-n2nnnc2-c2ccccc2)cc1,1.4,2.6,4.7,0.6,-1.3
Oc1cccc2ccc(Nc3ccccn3)nc12,19.7,240.1*,97.2,28.6,-1.0
Cn1cncc1C#Cc1ccc2cc(CCO)oc(=O)c2c1,-10.0,67.0*,-0.1,-0.3,0.5
CCC1Cc2cc(O)ccc2C2=C1c1ccc(O)cc1CC2CC (stereo not given),97.8*,·,·,88.8,·
CC(OC(=O)c1oc2ccccc2c1CSC1CCCCC1)C(=O)NC(N)=O (stereo not given),-6.3,-1.2,?,99.0*,0.2
C/C(=N/NC(=O)c1cc2ccccc2cc1O)c1ccco1,·,76.8*,85.9,·,-2.1
CC(=O)Nc1ccc(S(=O)(=O)c2ccc([N+](=O)[O-])cc2)cc1,97.1*,-1.1,-3.8,71.8,0.7
COc1cccc(C2=NN(C(=O)c3cccs3)C(O)(C(F)(F)F)C2)c1 (stereo not given),91.4*,2.5,-4.9,73.6,·
CCc1ccc(-n2c(O)c(C=NN3CCCCC3c3cccnc3)c(=O)[nH]c2=O)cc1 (stereo not given),5.2,·,·,-6.5,·
O=[N+]([O-])c1ccc(O)c2cccnc12,1.5,-0.6,0.7,7.3,-0.7
CN(CC1CCOCC1)C(=O)CC1C(=O)NCCN1CC=Cc1ccccc1 (stereo not given),4.0,·,·,4.5,·
COc1ccc(C2=CC(=O)CC(c3ccc4c(c3)OCO4)C2)cn1 (stereo not given),7.4,·,·,5.6,·
O=[N+]([O-])c1cc(Cl)c(O)c2ncccc12,98.8*,23.9,·,98.3*,·
C#CCOCCOCCOCCNc1nc(N2CCN(C(=O)C(C(C)CC)n3cc(C(N)CO)nn3)CC2)nc(N2CCN(C(=O)C(C(C)CC)n3cc(C(N)COC(=O)C(F)(F)F)nn3)CC2)n1 (stereo not given),6.9,·,·,0.2,·
Cc1ccc(NC2=Nc3ccccc3N3C2=Nc2c(c(C)nn2-c2ccccc2)C3c2ccc(O)c(O)c2)cc1 (stereo not given),68.8,1.0,·,98.2*,-2.0
Cc1c(C)c2cccnc2c2ncccc12,93.2*,75.7*,73.7,73.8,-1.3
COc1ccc(CN2C(=O)C3Cc4c([nH]c5ccccc45)C(C)(C)N3C2=O)cc1 (stereo not given),3.4,·,·,3.1,·
CNCC(Cc1ccccc1)NCC(Cc1cccc2ccccc12)NCCc1ccc(C)cc1 (stereo not given),100.9*,·,·,100.5*,·
CCOC(=O)C1C2COc3ccc(C)cc3C2N2C(=O)CN(CC3CCCO3)C(=O)[C@@]12C (stereo not given in full),4.7,·,·,5.3,·
Cc1ccc(NC=C(C#N)c2ccsc2)cc1C,7.9,·,·,0.6,·
O=C(O)/C=C/C(=O)c1ccc2c(c1)CCc1ccccc1-2,·,429.6*,27.6,·,2.0
O=C(NC(=S)N1CCc2ccccc21)c1ccccc1Br,-1.4,2.6,45.4,-4.5,0.6
CCC1=C(OC(=O)N(CC)CC)N2C(=O)OC(=NCC(=O)OC)[C@]2(C)C2C1=CCC1C(=O)N(CC)C(=O)C12 (stereo not given in full),5.8,·,·,3.8,·
O=C(C=Cc1c(Cl)nc2ccccn12)N1CCN(c2ccccc2F)CC1,5.6,·,·,-11.8,·
